Results from PubChem BioAssay AID624331 (National Center for Advancing Translational Sciences (NCATS), 2012).
Records with an inconclusive call do not appear. Activity calls are given as the source filed them. The call rests on the fitted dose curve; in most records, active means well fitted activation curve with a large enough effect; inconclusive means small, poorly fitted or top-dose-only effect; inactive means no such curve, though single readings can be large or run the other way.

Test: qHTS assay for re-activators of p53 using a Luc reporter: Hit Validation with no p53 Expressed; on activity change, positive = activation: 0% is about no effect
Details: p53-null cells, luciferase reporter counter-screen; series mostly up to 46.1 µM; activity change, positive = activation: at the top concentration
Excerpt: The p53 tumor suppressor plays a key role in suppression of tumorigenesis and in human carcinogenesis. It is frequently found inactivated in human cancers, mainly by point mutation. These point mutations are found in a wide variety of human cancers and a majority of them affect the DNA binding domain of the protein. The point mutations either alter native p53 conformation or abolish DNA contact. Additionally, cancer cells with p53 mutations are more resistant to chemo-radiation therapies.
This counter screen was run against the hits identified from the primary screen. It uses a cell line that was not transfected with p53. Compounds that show activity in this counter screen show unspecific activation of the assay system and are excluded from further consideration.
NIH Chemical Genomics Center [NCGC]
NIH Molecular Libraries Probe Production Centers Network [MLPCN]
Assay Provider (PI): Yi Sung, University of Michigan at Ann Arbor
5ul of 1000 cells per well are dispensed in all wells except column 4, into white solid-bottom TC-treated Kalypsys plates. The cells are kept in Opti-MEM and supplemented with 10% FBS and dispensed using a Multidrop (Thermo). Then using the Kalypsys pin-tool, 23nl of compounds are pinned. The compounds are starting concentration at 10mM, with 1:5 dilution, 4 points, and the control compound nocodazole is pinned in column 1 at 25mM, 1:3 dilution, in duplicate, 25mM nocodazole is pinned in column 2. Please note, all concentrations are working concentrations. 5ul of 1pM purified luciferase enzyme is dispensed using the Kalypsys dispenser in column 4. Plates are incubated for 24 hrs at 37 deg C, 5% CO2, and 95% humidity. Then 4ul of the detection reagent Amplite (ABD Bioquest) is added using the Kalypsys dispenser. Plates are incubated for 10 min at ambient room temperature and are then read on the ViewLux (Perkin Elmer) using a clear filter for a luminescent read-out.
Potency means the concentration at half of the fitted maximal effect.

Row | SMILES | activity change, positive = activation | Potency
1 | Cn1c(-c2ncc(F)cc2F)cc2onc(-c3c(F)cccc3Cl)c2c1=O | 66.8% (inactive) | 
2 | CCOc1cccc(-c2nc3cc(C)ccc3o2)c1 | 40.1% (inactive) | 
3 | Cc1cc(C(c2nnnn2Cc2ccccc2)N2CCOCC2)c(C)n1-c1ccc2c(c1)OCO2 (stereo not given) | 35.8% (inactive) | 
4 | CC(C)N1C(=O)CN(C2CCCCCC2)C(=O)C1c1ccccc1F (stereo not given) | -1.85% (inactive) | 
5 | O=c1nc2sc3ccccc3n2c(=O)n1-c1cccc(Cl)c1 | 64.5% (inactive) | 
6 | Nc1nc2ccc(N3CCOCC3)cc2s1 | -16.9% (inactive) | 
7 | O=C(Nc1ccc2c(c1)CCC2)c1ccccc1F | 10.4% (inactive) | 
8 | Fc1cccc(NCc2cn3ccccc3n2)c1 | 29.4% (inactive) | 
9 | CCN(CC)c1ccc2cc(-c3nc4ccccc4n3C)c(=O)oc2c1 | 1.98% (inactive) | 
10 | CCOc1ccc(C(O)Cc2nc3ccccc3n2C)cc1 (stereo not given) | -16.8% (inactive) | 
11 | O=c1oc(CCO)cc2ccc(C#Cc3ccsc3)cc12 | 4.75% (inactive) | 
12 | CCN(CC)c1ccc(NC(=O)CN2CCN(CC(=O)Nc3ccccc3F)CC2)cc1 | 20.6% (inactive) | 
13 | Cc1ccc(S(=O)(=O)NCC(=O)N2CCc3ccccc3C2)cc1 | -42.8% (inactive) | 
14 | Cc1ccc(C(=O)NCC(=O)N2CCCCCC2)cc1 | 39.6% (inactive) | 
15 | Cc1ccc2nc(N3C(=O)C(O)=C(C(=O)c4ccc(C)o4)C3c3ccco3)sc2c1 (stereo not given) | 31.9% (inactive) | 
16 | N#Cc1c(NC(=O)/C=C/c2ccco2)sc2c1CCCC2 | 13% (inactive) | 
17 | Cc1cc(F)ccc1NC(=O)Nc1ccc2c(c1)OCO2 | -27.5% (inactive) | 
18 | CN1CCN(C2=C(Cl)C(=O)N(Cc3ccccc3)C2=O)CC1 | -21.3% (inactive) | 
19 | CCCSc1ccc2nc(-c3ccccc3)cn2c1 | -64.4% (inactive) | 
20 | CC(C)(C)CC(=O)O/N=C(\N)c1ccccn1 |  | 164 nM (active)

Row | SMILES | activity change, positive = activation | Potency
21 | Cc1ccc2cc3c(N)c(C(=O)N4CCOCC4)sc3nc2c1 | 61.4% (inactive) | 
22 | Cc1ccc(OCC(=O)c2cc(C)n(C)c2C)c([N+](=O)[O-])n1 | 40% (inactive) | 
23 | Cc1nn(-c2ccccc2)c(N)c1Sc1ccc([N+](=O)[O-])cc1 | 89.5% (inactive) | 
24 | CCN(CC)CCN1C(=O)C(=O)/C(=C(/O)c2cnn(-c3ccccc3)c2C)C1c1ccc(C)o1 (stereo not given) | 24.6% (inactive) | 
25 | CCOC(=O)N1CCN(S(=O)(=O)c2ccc(C(=O)NNc3nc4cc(C)cc(C)c4s3)cc2)CC1 | -4.06% (inactive) | 
26 | Cc1ccc(C(=O)OCC(=O)NCC2COc3ccccc3O2)cc1 (stereo not given) | 6.53% (inactive) | 
27 | COc1ccc(CC(=O)Nc2ccc(C(=O)Nc3ccccc3C(=O)O)cc2)cc1OC | -17.2% (inactive) | 
28 | O=C(Nc1ccc(-c2nc3cc(Cl)ccc3c(=O)o2)cc1)c1ccco1 | -27.4% (inactive) | 
29 | CCOc1ccc(-c2nnc(SCC(=O)N3CCNC3=O)o2)cc1 | 12.5% (inactive) | 
30 | Cc1cc(-c2nnc(SCc3ccccn3)o2)no1 | -18% (inactive) | 
31 | C/C(=N\N=c1/scc(C)n1Cc1ccco1)c1cccc([N+](=O)[O-])c1 | 26.8% (inactive) | 
32 | CCCCOC(=O)Nc1ccc(N2CCCCC2)cc1 | 27.2% (inactive) | 
33 | COc1ccc([N+](=O)[O-])cc1NC(=O)CSCc1ccc(Br)cc1 | -9.05% (inactive) | 
34 | Cc1ccc(NC(=O)c2ccc3nc[nH]c3c2)cc1C | 9.85% (inactive) | 
35 | Cc1ccc(-c2noc(CN3CCC(C(N)=O)CC3)n2)cc1 | 58.6% (inactive) | 
36 | COCCCNC(=O)Nc1ccc(Br)cc1Cl | -16.6% (inactive) | 
37 | Cc1ccc(-c2nc3ccccc3o2)cc1NC(=O)c1ccc2c(c1)OCO2 | 13.8% (inactive) | 
38 | O=C(Nc1ccc2c(c1)OCO2)c1cc(Cl)ccn1 | -33% (inactive) | 
39 | C/C(=N\NS(=O)(=O)c1ccc(Cl)cc1)c1ccc(NC(=O)c2ccco2)cc1 | -9.33% (inactive) | 
40 | CCOC(=O)c1cccc(C2=CC(=O)C[C@H](c3ccc(OC)cc3)C2)c1 | 43.4% (inactive) | 
